Compound activity as filed in PubChem BioAssay.
Pf growth 96h: Primary qHTS for delayed death inhibitors of the malarial parasite plastid, 96 hour incubation; P. falciparum luciferase reporter growth, 96 h; Potency, µM (series often up to 28.7 µM), hits mostly inhibitors; 320,000 tested, 6.9% active; AID 504834, 2011
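Parasite growth measured via integrated firefly luciferase reporter in P. falciparum. Infected erythrocytes at 2% hematocrit, 0.05% parasitemia final were treated 96 hours at 37 C under 5% CO2, and luminescence was read.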
CHX counter: Cycloheximide Counterscreen for Small Molecule Inhibitors of Shiga Toxin | cell reporter, cycloheximide protein synthesis inhibition counterscreen | max response, % | 300,000 tested, 12% active | AID 2314, 2010; in the data active = max response mostly above about 13%, no sharp cut-off; inactive = mostly below about 14%; also: read at 38.3 µM for the half of the compounds with a filed dose
Shiga toxin inh: A qHTS for Small Molecule Inhibitors of Shiga Toxin | Vero cells, Shiga toxin protein synthesis inhibition reporter | 290,000 tested, 9.2% active | AID 2315, 2010 | inhibition, % at 38.7 µM; in the data active = inhibition mostly above about 28%, no sharp cut-off; inactive = mostly below about 43%
NS1 inh: qHTS Assay for Inhibitors of Influenza NS1 Protein Function | 270,000 tested, 0.4% active | Potency, µM (top dose mostly 46.1 µM) | AID 2326, 2010; calls by dose curve; also: actives are rising curves; nearly all actives have a fitted effect of over 50% in size
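Growth recovery, yeast-based: influenza A NS1 expressed in S. cerevisiae causes slow growth, and suppressors are detected by OD600. The parent strain without NS1 is used as positive control.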
Pf growth 48h: Primary qHTS for delayed death inhibitors of the malarial parasite plastid, 48 hour incubation | 310,000 tested, 5.9% active | P. falciparum luciferase growth in erythrocytes, 48 h | AID 504832, 2011 | Potency, µM (titrated, usually from 28.7 µM), actives largely listed as inhibitors
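Read-out is firefly luciferase luminescence from an integrated reporter in P. falciparum, so falling signal marks reduced parasite growth. Infected erythrocytes were at 2% hematocrit and 0.1% parasitemia (final) in Albumax-supplemented RPMI 1640.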
Hits are given with their value; – = inactive; ? = inconclusive; · = not tested or not shown; + = active, no number; [ ] = remark or other dose. Sampled rows, rich in hits. Any-hit rate of the full collection: about 21%. Unless noted, calls follow the shape of the dose curve; as a rule, active = well fitted inhibition curve with a large enough effect; inconclusive = small, poorly fitted or top-dose-only effect, or another doubt; inactive = no such curve, though single readings can be large or run the other way.

SMILES	Pf growth 96h	CHX counter	Shiga toxin inh	NS1 inh	Pf growth 48h
CC(=O)c1sc(NC(=O)c2cnc(Cl)c(Cl)c2)nc1C	–	14	84	–	–
CCCC(=O)Nc1ccc(C(=O)n2ccc(C)n2)cc1	–	11	–	–	–
O=S(=O)(Nc1nc2ccccc2nc1Cl)c1ccc(Cl)cc1	–	–	–	–	–
COc1ccc(/C=N/NC(=O)CSc2ccccc2)cc1OC	–	14	–	–	–
CCCCN(CC)CCNC(=O)CNC(=O)Cn1ccc2ccccc2c1=O	–	–	–	·	–
O=C(Nc1cccc2ccccc12)N1CCc2ccccc2C1	–	–	–	–	–
C=CCN(C(=O)CCc1ccccc1OC)c1nc(-c2ccc(S(C)(=O)=O)cc2)cs1	–	39	63	–	?
CCOC(=O)N1CCN(C(=O)C(C)N(c2ccc(Oc3ccccc3)cc2)S(C)(=O)=O)CC1 (configuration not stated)	?	–	–	–	12µM
CC[N+]1(CC)CC2=Cc3c(ccc4ccccc34)C(C)C2C1 (configuration not stated)	1.5µM	–	–	–	2.3µM
COc1ccc(CC(=O)NC(c2ccccc2)c2ccc(C)cc2)c(OC)c1 (configuration not stated)	?	–	–	–	10.4µM
COc1ccccc1Nc1ncnc2ccccc12	–	17	–	–	–
CCSc1ncc(/C=N/Nc2ccc(F)cc2)n1C	?	30.5	52.4	–	?
COc1ccc(/C=N/NC(=O)c2nn(-c3ccc(C)c(C)c3)c(=O)c3ccccc23)cc1	?	–	–	–	13µM
Cc1nn(-c2ccccc2)c(/N=C/c2ccccc2O)c1-c1ccccc1	?	79.8	+	–	–
COc1ccccc1C(=O)NCC(C)(C)CN=C1NS(=O)(=O)c2ccccc21	–	–	–	–	–
CCn1cnc2c1c(=O)n(CC(=O)N1CCc3ccccc31)c(=O)n2Cc1ccccc1	?	–	–	–	·
S=C(Nc1ccc(Br)cc1)N1CCCC1	–	27.0	–	–	–
CN(C)S(=O)(=O)N1CCc2ccc(NC(=O)c3ccc(C(F)(F)F)cc3)cc2C1	13µM	27	·	–	–
COc1ccc2nc(NC(=O)CSc3nnc(-c4ccoc4C)n3C)sc2c1	–	46	80	–	–
COc1ccc2nc3ccccc3nc2c1	–	40	69	–	–
CC(=O)c1c(C)[nH]c(C(=O)OCC(=O)N(Cc2ccccc2)C(C)(C)C)c1C	?	·	·	·	–
CCN(Cc1ccccc1)C(=O)C1CCN(S(=O)(=O)c2ccc3c(c2)OCCO3)CC1	13.1µM	–	–	–	?
CC(=O)c1ccc(NC(=O)c2sc3nc(N4CCOCC4)c4c(c3c2N)CCCC4)cc1	–	21	65	?	–
COc1ccc(N2CCN(C(=O)c3ccc(Cn4c(=S)[nH]c5ccc(N6CCOCC6)cc5c4=O)cc3)CC2)cc1	–	40	87	·	?
O=C(c1ccc(OC2CCN(Cc3ccccc3C(F)(F)F)CC2)cc1)N1CCCCC1	3.29µM	–	–	–	?
SMILES	Pf growth 96h	CHX counter	Shiga toxin inh	NS1 inh	Pf growth 48h
CC1(C)Cc2c(sc3c2c(=N)n(Cc2ccco2)c(=O)n3CC(=O)Nc2cccc(Cl)c2)CO1	10.4µM	–	–	?	?
CCCNCC1C(Oc2ccc(Cl)cc2Cl)C(=O)N1c1cccc(C)c1C (configuration not stated)	–	–	–	·	?
O=C(COc1ccc(Br)cc1Br)NC(=O)NC1CCCC1	–	59	142	·	–
Cc1ccc(NC(=O)c2ccc(OCC3CCCO3)cc2)cc1 (configuration not stated)	–	57.1	103.9	–	–
CCOc1cc(N2CCOCC2)c(OCC)cc1NC(=O)COC(=O)[C@@H]1CCCN1S(=O)(=O)c1ccccc1F	–	–	–	–	–
CS(=O)(=O)N(CC(=O)NCCSCc1c(F)cccc1Cl)c1ccc2c(c1)OCO2	–	–	–	–	12µM
COCCNc1oc(-c2ccccc2Cl)nc1C#N	–	–	–	–	·
CC1(C)Cc2c(C#N)c(NCCN3CCOCC3)nc(-c3ccco3)c2CO1	10.4µM	–	–	–	13.1µM
COC(=O)Cc1cc(=O)[nH]c(/N=C(\N)Nc2ccc(C(C)C)cc2)n1	0.83µM	–	–	–	–
Oc1ccc(C=Nc2ccc3ncccc3c2)c(O)c1	–[5.75 µM]	56	106	?	?
O=C1CN(C(=O)COc2ccc(Br)cc2F)c2ccccc2N1	8.28µM	–	–	–	5.86µM
COC(=O)[C@H]1C[C@@H]1[C@H](NS(=O)(=O)c1ccccc1)c1ccccc1	–	–	–	–	–
C=CCn1c(SCC(=O)N(CCOC)c2c(N)n(CC(C)C)c(=O)[nH]c2=O)nc2ccccc21	?	·	·	·	–
COc1ccc(NC(=O)c2cc(-c3ccccc3)on2)cc1	–	19	·	–	–
O=C(O)CCc1ccc(-c2ccccc2)n1NC(=O)c1ccco1	–	–	–	–	–
Clc1ccc(-c2c[nH]c3ccccc23)nn1	–	–	–	–	–[1.15 µM]
CCN(CC)c1ccc(-c2nnc(SCC(=O)Nc3ccccc3C#N)n2-c2ccccc2)cc1	?	–	–	–	?
CCOc1ccc(Nc2nc(N3CCOCC3)nc(N3CCOCC3)n2)cc1	–	–	–	–	–
Cc1ccc(NC(=O)COC(=O)c2c[nH]c3ccccc23)cc1C	–	·	·	·	?
CC(C)COc1ccc(C(=O)Nc2cc(S(=O)(=O)N3CCOCC3)ccc2N2CCCC2)cc1	?	·	·	·	8.28µM
CC(C)C(=O)N1CCC(n2nccc2NC(=O)CCOc2ccccc2)CC1	?	17	–	–	–
CC(=O)c1ccc(OCCCC(=O)OCc2nnc(-c3ccc(Cl)cc3)o2)cc1	–	–	–	–	–
Cc1ccc(-c2nn(-c3ccccc3)cc2C(=O)O)o1	–	–	–	–	–
NNC(=O)CNC(c1ccccc1)c1cc(Br)ccc1NC(=O)c1ccccc1Br (configuration not stated)	–	–	–	?	8.28µM
Cc1sc(NC(=O)C2C3CCC(O3)C2C(=O)O)nc1-c1ccc(CC(C)C)cc1 (configuration not stated)	–	41.7	80.1	–	–
SMILES	Pf growth 96h	CHX counter	Shiga toxin inh	NS1 inh	Pf growth 48h
O=[N+]([O-])c1c(Nc2ccccc2O)ccc2nonc12	–	–	–	·	–
CC[C@H](C)N	·	–	–	·	·
CCN(CC)CCN(C(=O)CCOc1ccccc1)c1nc2ccc(F)cc2s1	–	–	–	·	–
COCCn1c(SCc2ccc(C(=O)OC)o2)nnc1-c1c[nH]c2ccccc12	–	–	–	–	·
Cc1c(C(=O)NC2CCN(Cc3ccccc3)C2)oc2ccc(Br)cc12 (configuration not stated)	–	14	78	–	–
COc1ccccc1N1CCN(C(=O)CCC(=O)Nc2nnc(C(C)C)s2)CC1	12µM	–	–	–	–
Nc1c(C(=O)NC2CCCC2)sc2nc(-c3cccs3)ccc12	–	21.9	–	–	–
O=C(c1cc2ccccc2c(=O)o1)N1CCCc2ccccc21	?	17.3	–	–	–
Cc1c(Cl)ccc2sc(N3CCN(C(=O)C4=COCCO4)CC3)nc12	–	·	·	·	?
Cn1c(=O)c(NCCO)c2c3c(cccc31)C(=O)c1ccccc1-2	–	–	–	–	–
O=C(NC1CC1)C1=C[C@@H](c2csc3ccccc23)C[C@@H](OCc2ccc(CO)cc2)O1	13.1µM	–	–	–	?
